In the library only some 2.7% were active in any assay of this set; here they are far more common.
pPAFAH FP inh – pPAFAH (human) enzyme inhibition | Q13093 | recombinant pPAFAH, FP-rhodamine probe fluorescence polarization | inhibition, % at 3.39 µM | actives 1.5% (n = 330,000) | AID 463082;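 active = inhibition above the mean inhibition across the screen plus 3 SD, cut at about 25% in these data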;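 also: inhibitors block binding of the rhodamine activity-based probe so polarization drops; 0% = enzyme with DMSO and 100% = wells lacking pPAFAH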
Target sequence (Q13093 whole entry, looked up): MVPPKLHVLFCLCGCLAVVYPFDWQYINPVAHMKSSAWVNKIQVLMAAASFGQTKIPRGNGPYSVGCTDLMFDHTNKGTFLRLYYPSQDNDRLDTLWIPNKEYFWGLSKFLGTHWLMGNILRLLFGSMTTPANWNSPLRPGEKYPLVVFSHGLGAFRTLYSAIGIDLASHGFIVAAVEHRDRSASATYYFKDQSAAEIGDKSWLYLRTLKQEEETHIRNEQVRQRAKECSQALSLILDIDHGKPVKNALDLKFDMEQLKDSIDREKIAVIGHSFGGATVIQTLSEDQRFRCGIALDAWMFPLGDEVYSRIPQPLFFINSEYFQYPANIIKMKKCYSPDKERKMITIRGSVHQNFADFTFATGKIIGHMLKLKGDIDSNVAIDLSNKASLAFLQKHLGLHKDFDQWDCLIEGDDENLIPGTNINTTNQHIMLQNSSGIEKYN
PAFAH1B3 FP inh – PAFAH1B3 (human) inhibition; Q15102; AID 492972; actives 0.28% (n = 340,000); inhibition, % at 3.39 µM; recombinant PAFAH1B3, FP-rhodamine probe, fluorescence polarization;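 active = inhibition above the screen-wide average of all tested compounds plus 3 SD, cut at about 25% in these data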;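 also: 0% = enzyme with DMSO only and 100% = wells lacking PAFAH1B3 protein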
PAFAH2 inh – PAFAH2 (human) inhibition; recombinant PAFAH2, FP-rhodamine activity probe, fluorescence polarization; inhibition, % at 3.39 µM; actives 0.99% (n = 340,000); AID 492956;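 active = inhibition above the mean over all tested compounds plus 3 SD, cut at about 30% in these data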;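 also: inhibitors block probe labeling of enzyme so polarization drops; 0% = enzyme with DMSO and 100% = wells lacking PAFAH2 protein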
PAFAH1B2 FP inh – PAFAH1B2 (human) inhibition | inhibition, % at 3.39 µM | recombinant PAFAH1B2, FP-rhodamine activity probe, fluorescence polarization | actives 1.2% (n = 340,000);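 active = inhibition above the mean of all tested compounds plus 3 SD, cut at about 24% in these data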;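 also: 0% = enzyme with DMSO and 100% = wells lacking PAFAH1B2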
Target sequence (P68402 whole entry, looked up): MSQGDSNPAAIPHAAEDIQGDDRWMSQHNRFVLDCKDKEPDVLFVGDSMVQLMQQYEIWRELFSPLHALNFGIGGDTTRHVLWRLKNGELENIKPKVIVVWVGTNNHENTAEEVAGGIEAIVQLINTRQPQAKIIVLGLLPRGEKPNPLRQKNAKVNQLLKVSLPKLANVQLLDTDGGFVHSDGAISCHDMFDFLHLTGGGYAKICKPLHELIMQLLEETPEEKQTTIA
TCR CD3 inh – inhibitors of human TCR-CD3 interaction; inhibition, % at 9.4 µM; AID 651800; TAMRA-labeled TCR probe fluorescence, biochemical; actives 0.37% (n = 360,000); in the data active = inhibition above about 19%;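 also: recombinant mutant TCR 2C K166C tagged with TAMRA read by polarization; 0% = receptor in buffer alone and 100% = receptor with positive control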
An asterisk follows results filed as active; . = no result given; + = active, no number; ! = not confirmed by another sample.

SMILES | pPAFAH FP inh | PAFAH1B3 FP inh | PAFAH2 inh | PAFAH1B2 FP inh | TCR CD3 inh
O=C(O)c1sccc1SCc1ccc(Cl)cc1Cl | 6.0 | 5.5 | 4.1 | 30.1* | 1.5
COC(=O)CCC(=O)Nc1ccc(Cl)c(Cl)c1 | -2.0 | 6.4 | -1.2 | -0.6 | -10.1
O=C(O/N=C1/CCCc2occc21)c1ccc(Cl)cc1Cl | 0.1 | 1.8 | 7.9 | 33.7* | -5.5
Cc1ccc(NS(=O)(=O)c2cccc(C(=O)N/N=C/c3ccc4c(c3)OCCO4)c2)c(C)c1 | 31.9* | -34.5 | -60.2 | -14.4 | 8.9
CCN1C(=O)/C(=C/C=C2\N(CC)c3cc(S(=O)(=O)N(C)C)ccc3N2c2ccccc2)SC1=S | -56.6 | + | -59.1 | 151.4* | -47.7
COCC(=O)NCC1CCN(C(=O)C(=O)c2cccs2)CC1 | . | . | . | . | -4.4
O=C(N[C@H]1C/C=C\C[C@@H](CC(=O)N(CCO)Cc2ccccc2)C(=O)N[C@H](Cc2c[nH]c3ccccc23)COC1=O)OCC1c2ccccc2-c2ccccc21 | 13.1 | -1.6 | 8.2 | 2.9 | -1.3
O=c1c(-c2ccc(O)cc2)coc2cc(O)ccc12 | -0.8 | 10.8 | -5.0 | 2.4 | -2.5
COc1ccc(OC)c(Nc2nc(-c3sc(NC(=O)c4ccccc4)nc3C)cs2)c1 | 6.4 | . | . | . | .
CC(=O)NNC(=O)c1sc(=S)n(C)c1C | 0.3 | 2.8 | -0.1 | -0.2 | 9.5
CSC[C@H](NC(=O)COc1cc2c(c3oc(=O)cc(C)c13)CCC(C)(C)O2)C(=O)O | 11.7 | 4.4 | 1.3 | 9.0 | 5.8
Cc1cc(C)nc(NS(=O)(=O)c2ccc(NC(=O)C3COc4ccccc4O3)cc2)n1 (stereo not given) | 3.9 | . | . | . | -4.2
Cc1ccc(C)c(OCCC(=O)OCC(=O)NNC(=O)c2ccccc2)c1 | 31.1* | 3.1 | -0.5 | 1.6 | -0.1
C=C(C)COc1ccc2c(C)c(CCC(=O)N3C[C@H]4C[C@@H](C3)c3cccc(=O)n3C4)c(=O)oc2c1 | 25.1* | 4.5 | -1.0 | 6.8 | 0.5
CCN(C(=O)COc1cc(=O)n(CC)c2ccccc12)c1cccc(Cl)c1 | 26.6* | 1.2 | 15.1 | 6.4 | 2.9
O=C1CC(c2ccc(O)cc2)Oc2cc(O)cc(O)c21 (stereo not given) | 4.1 | 6.1 | -5.7 | 2.0 | 9.7
Cn1c(=O)c2c(ncn2CC(=O)NC[C@H]2O[C@@H](n3cnc4c(N)ncnc43)[C@H](O)[C@@H]2O)n(C)c1=O | 2.7 | 1.7 | -0.5 | -0.6 | -5.2
COc1ccc(-c2cc(C(F)(F)F)nc(S(C)(=O)=O)n2)cc1 | 29.4* | 0.1 | -1.5 | -5.1 | 1.7
CCC(C)NC(=O)COc1ccc(OCc2ccccc2)cc1 (stereo not given) | 6.3 | 3.6 | 8.5 | 26.5* | -10.2
O=C(COC(=O)C12CC3CC(CC(Cl)(C3)C1)C2)Nc1ccc2[nH]c(=O)[nH]c2c1 | 6.2 | 4.8 | 7.5 | 28.2* | 0.8
CCc1cc(=O)[nH]c(SCC(=O)N2CCC(Cc3ccccc3)CC2)n1 | -0.3 | 4.5 | 3.1 | 8.0 | -2.0
CC1CCN(S(=O)(=O)c2ccc(NC(=O)CN3CCOCC3)cc2)CC1 | 2.6 | 17.4 | 9.4 | 32.9* | 4.8
O=C(Nc1ccc(S(=O)(=O)Nc2nccs2)cc1)c1cc(-c2ccccc2Cl)nc2ccccc12 | 25.2* | 9.6 | -1.9 | 2.6 | -1.4
O=C1N[C@H](Cc2ccccc2)COC(=O)[C@@H](Cc2ccc(F)cc2)CC/C=C/C[C@H]1CC(=O)N(CCO)Cc1ccccc1 | 28.9* | -2.6 | 27.6 | 6.5 | 3.6
Nc1[nH]c(C(=O)c2ccccc2)c(-c2ccccn2)c1C(=O)c1c[nH]c2ccc(F)cc12 | . | . | . | . | -1.1
SMILES | pPAFAH FP inh | PAFAH1B3 FP inh | PAFAH2 inh | PAFAH1B2 FP inh | TCR CD3 inh
CC(=O)NS(=O)(=O)c1ccc(NC(=O)CC23CC4CC(CC(Br)(C4)C2)C3)cc1 | -0.5 | 5.5 | -4.8 | 24.5* | 10.3
COc1cc2c(c(OC)c1OC)[C@@]1(c3ccccc3)CCCC[C@H]1[C@@H]2NC(=O)C(F)(F)F | . | . | . | . | 5.0
COc1cc(CNCCO)cc(Br)c1OCc1ccccc1Cl | 12.3 | -5.5 | 1.5 | -1.8 | 1.8
Cc1ccc(N(C(=O)Cn2nnc3ccccc32)C(C(=O)NCc2ccccc2)c2ccccn2)cc1 (stereo not given) | -0.9 | -3.7 | 1.8 | 26.1* | 6.0
COc1cc(/C=C/C(=O)N2CCN(Cc3ccccc3)CC2)cc(OC)c1OC | -10.1 | 7.7 | -1.1 | -1.2 | 0.9
Cc1cc(C)n(-c2ccc(C(=O)OCC(=O)NCc3ccc(Cl)cc3)cc2)n1 | 22.6 | -4.7 | 25.8 | 1.5 | 8.7
CCc1ccc(/C=C2\Oc3cc(OC(=O)N4CCOCC4)ccc3C2=O)cc1 | 26.3* | 8.7 | 3.0 | 3.4 | -7.4
COc1ccc(-c2ccc3c(n2)CCCN3S(=O)(=O)c2c(C)noc2C)cc1 | . | . | . | . | -3.0
COc1ccc(-n2c(C)cc(/C=C3\SC(=S)NC3=O)c2C)cc1 | 15.5 | 6.2 | 7.0 | 0.8 | 1.6
COc1ccc(CC(C)NCC(O)c2ccc(O)c(NC=O)c2)cc1 (stereo not given) | . | 3.7 | 7.8 | 3.5 | 26.6*!
CCCCOC(=O)Nc1nnc(CCc2ccccc2)s1 | 26.4* | 3.5 | -1.5 | 6.6 | -6.7
N#CCC(=O)Nc1ccc(C(=O)OCC(=O)Nc2cccc3ccccc23)cc1 | . | . | . | . | -0.7
O=C(NNS(=O)(=O)c1ccc(F)cc1)c1cc(Cl)ccc1O | . | 8.6 | 8.4 | 26.2* | 2.7
NC(=O)c1cc[n+](Cc2ccccc2Cl)cc1 | 1.1 | 5.2 | -5.2 | 0.0 | -6.3
NS(=O)(=O)c1ccc(NC(=O)COC(=O)CCc2ccccc2)cc1 | -2.7 | 7.1 | -3.3 | 4.1 | 1.3
Cc1ccc(NS(=O)(=O)c2ccc(C(=O)NCCN3CCOCC3)cc2)cc1 | 25.3* | 3.0 | 6.5 | 7.3 | 1.2
CC(=NNC(=O)c1cccc(S(=O)(=O)N2CCOCC2)c1)c1ccc(Cl)cc1 | 1.3 | 7.4 | 0.6 | 1.6 | 3.2
COc1ccc(Nc2nc(-c3ccc4c(c3)NC(=O)CO4)cs2)cc1 | 30.2* | 5.6 | 2.6 | -2.4 | 4.7
Cc1cccc(C2C3=C(Nc4[nH]n(-c5ccccc5)c(=O)c42)c2ccccc2C3=O)c1 (stereo not given) | . | 20.6 | 62.4* | 51.6* | 4.3
C/C(=N\Nc1nc(N2CCCCC2)nc(N2CCOCC2)n1)c1ccccc1O | 8.6 | . | . | . | 2.6
Cc1cc(=O)c2c(o1)C(=O)c1occc1C2=O | . | 47.2* | 38.1* | 26.1* | 8.5
O=C(O)CCCCCNC(=O)CSc1nnc(-c2ccco2)n1-c1ccccc1 | -3.6 | 2.0 | -10.3 | 4.4 | -4.8
CC1C2(C)OC(=N)C(C#N)(C(C)O2)C1(C#N)C#N (stereo not given) | 3.9 | 59.6* | 75.4* | 52.6* | .
CCc1nn(C(CC)C(=O)NCCCN2CC(C)CC(C)C2)c(=O)c2cc3oc(C)cc3n12 (stereo not given) | 6.9 | 4.1 | 5.9 | -5.4 | 6.8

Screens (PubChem)
